Test results reported in the supplement of paper PMC9694430.
Counter-ions that a name gives are not always drawn.

test system: LOC_OS03G12390-cb001; assay: thermal shift delta Tm vs DMSO control; higher = stronger stabilization (binding); details: 12.5 µM; protein concentration 2 µM
In short: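 Rice kinase domain constructs, made in E. coli and purified, were placed in 96-well plates at 2 μM in 19.5 μl of 100 mM potassium phosphate pH 7.5, 150 mM NaCl, 10% glycerol and 5 × SYPRO Orange, with compound in DMSO. A temperature ramp from 25°C to 95°C at 0.05°C/s was used for differential scanning fluorimetry. The melting temperature shift is a triplicate mean compared with DMSO-only protein, derived from Boltzmann fits.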
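Also: purified Escherichia coli-expressed rice kinase domain construct.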

SMILES | thermal shift delta Tm [°C]
CC#CC(=O)N1CCC[C@H]1c1nc(-c2ccc(C(=O)Nc3ccccn3)cc2)c2c(N)nccn12 [Acalabrutinib (ACP-196)] | -0.37
Nc1ncccc1-c1nc2ccc(-c3ccccc3)nc2n1-c1ccc(C2(N)CCC2)cc1 [Miransertib (ARQ 092) HCl] | -0.09
Cc1cc(C(C)Nc2ccccc2)c2nc(N3CCOCC3)cc(=O)n2c1 (configuration not stated) | -0.12
COc1cc2nccc(Oc3ccc(NC(=O)C4(C(=O)Nc5ccc(F)cc5)CC4)cc3)c2cc1OC [Cabozantinib malate (XL184)] | 0.1
COC(=O)N[C@@H](C)CNc1nccc(-c2cn(C(C)C)nc2-c2cc(Cl)cc(NS(C)(=O)=O)c2F)n1 [Encorafenib (LGX818)] | -0.2
COc1ccc(C(=O)Nc2sc3c(c2C(N)=O)CCCC3)cc1OC | 0.22
CN1C(=O)[C@@H](NC(=O)c2n[nH]c(Cc3ccccc3)n2)COc2ccccc21 | 0.81
Nc1nccc(Oc2ccc(NC(=O)c3c[nH]cc(-c4ccc(F)cc4)c3=O)cc2F)c1Cl | 0.55
COc1cc2c(c(OC)c1OC)-c1c(cc3c(c1OC)OCO3)CC(C)C(C)C2 (configuration not stated) [Schisandrin B (Sch B)] | 0.12
COC(=O)c1ccc2c(c1)NC(=O)/C2=C(\Nc1ccc(N(C)C(=O)CN2CCN(C)CC2)cc1)c1ccccc1 [Nintedanib (BIBF 1120)] | 2.83
O=C(Nc1ccccc1C(=O)NC1CCCCNC1=O)c1cc2ccccc2s1 (configuration not stated) | -0.24
Cc1cc(C)c(/C=C2\C(=O)Nc3ccccc32)[nH]1 [Semaxanib (SU5416)] | 4.53
